The results in this text go back to PubChem BioAssay (NCI).

The panel holds about 83,000 compounds, 20% with a hit somewhere; the sample as a whole holds those more often.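 Cells were grown in 96-well plates and exposed to the test compound at a single concentration for 48 hours; results are reported as percent growth, with values below 10 considered active.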 A number with no mark means an inactive call. Active and inactive are the calls of the source.

Holding throughout (test): NCI-60 one-dose screen, 48 h (100 = growth as untreated, 0 = no growth, -100 = all killed)
Holding throughout (conditions): 10 µM unless noted

Assay [1] relates to NCI-H23 lung.
In assay [2] the test system is NCI-H226 lung.
Assay [3] has as its system NCI-H322M lung.
Assay [4] concerns HOP-62 NSCLC.
Assay [5] deals with NCI-H460 lung.
Assay [6] relates to HOP-92 NSCLC.
In assay [7] the test system is NCI-H522 lung.
Assay [8] relates to A549/ATCC NSCLC.
Assay [9] concerns 786-0 renal.
The test system of assay [10] is COLO 205 colon.
In assay [11] the test system is DU-145 prostate.
For assay [12], the system named is K-562 leukemia.
Assay [13] has as its system MALME-3M melanoma.
The test system of assay [14] is MDA-MB-231 breast.
Assay [15] has as its system RXF 393 renal.
In assay [16] the test system is SF-268 CNS.
The subject of assay [17] is SF-295 CNS.
Assay [18] relates to SF-539 CNS.
In assay [19] the test system is UACC-257 melanoma.
In assay [20] the test system is M14 melanoma.

Turning to `O=C(O)c1cccc2oc(-c3ccccc3O)nc12`, the growth was 54.4% in assay [1]; 63% in assay [2]; 58.7% in assay [3]; 43.6% in [4]; 25.2% in assay [5]; 48.8% in assay [6]. Also, the growth in assay [7] was 31.4%; in [8], 42%; in assay [9], 59.5%; in [10], 12.4%; in assay [11], 63.6%; in [12], 60.9%. Also, the growth in assay [13] was 70.9%; in assay [14] it was 51.9%; in assay [15], 61%; in assay [16], 45%; in [17] it was 31.7%; in assay [18] it was 50%. The growth in [19] was 80.2%; in assay [20] it was 54.8%.

As to `O=C(Nc1cccc(-n2ccc3c(NC(=O)c4ccccc4)nccc32)c1)Nc1ccc(Cl)c(C(F)(F)F)c1`, the growth was 13% in [1]; 21.7% in assay [2]; 39.5% in assay [3]; 33.4% in [4]; -0.783% (active) in [5]; 2.86% (active) in assay [6]. Besides, the growth is -51.5% (active) in assay [7]; 9.59% (active) in assay [8]; -14.8% (active) in [9]; -51.6% (active) in [10]; -19.3% (active) in assay [11]; 3.03% (active) in assay [12]. The growth in assay [13] is 33.6%; in assay [14] it was 13.7%; in assay [15], -41.7% (active); in assay [16], 8.59% (active); in [17], -6.24% (active); in [18] it was 8.31% (active). Moreover, the growth in [19] is 46.2%; in assay [20], 2.96% (active).

For the molecule `Clc1ccc(OCc2nc(-c3ccccc3)n[nH]2)c(Cl)c1`, the growth in assay [1] was 97.6%; in [2], 89.9%; in assay [3], 101%; in assay [4], 86.8%; in [5], 99.3%; in assay [6], 90.8%. Besides, the growth in assay [7] was 92%; in assay [8], 97.1%; in [9], 108%; in assay [10] it was 90.5%; in assay [11], 109%; in assay [12], 111%. Further, the growth was 104% in [13]; 98.8% in assay [14]; 108% in [15]; 96.6% in assay [16]; 97.8% in assay [17]; 99.4% in assay [18]. In addition, the growth in [19] was 97.8%; in assay [20] it was 106%.

Turning to `CCN(CC)CCNc1ccc([N+](=O)[O-])c2sc3cc(Cl)ccc3c(=O)c12`, the growth in [1] was 63.5%; in assay [2], 84.9%; in [3], 53.9%; in assay [4], 57.7%; in [5], -17.8% (active); in [6], 47.5%. Moreover, the growth is 49.4% in [7]; 52.9% in assay [8]; -80.3% (active) in [9]; 60.1% in [10]; 50.2% in [11]; 1.93% (active) in assay [12]. In addition, the growth in assay [13] was -9.6% (active); in assay [14], 22.6%; in assay [15], -39.3% (active); in assay [16] it was 52.4%; in assay [17] it was 43.9%; in assay [18] it was 34.5%. For the same molecule, the growth was 71.5% in assay [19] and 79.4% in assay [20].

As to `COc1ccc(-n2c(-c3ccc(NC(=O)CCCl)cc3)nnc2-c2cc(OC)c(OC)c(OC)c2)cc1`, the growth is 54.8% in assay [1]; 68.8% in assay [2]; 59.4% in [3]; 54.8% in assay [4]; 7.54% (active) in assay [5]; 46.1% in assay [6]. The growth is 43.8% in [7]; 30.2% in assay [8]; 75.4% in [9]; 8.54% (active) in assay [10]; 22.7% in [11]; 49.8% in [12]. For the same molecule, the growth in assay [13] is 71.4%; in [14] it was 53.2%; in assay [15], 8.38% (active); in [16] it was 78.6%; in [17], 53.1%; in assay [18], 41.5%. Further, the figures for the growth in assay [19] and in assay [20] were 52.1% and 59.5%, respectively.

Regarding `NS(=O)(=O)c1ccc(CCN2C(=O)/C(=C\c3ccc(Cl)cc3)C=C2c2ccc(Oc3ccccc3)cc2)cc1`, the growth in assay [1] was 84%; in assay [2], 72.7%; in assay [3], 79.2%; in assay [4] it was 95.9%; in [5] it was 69%; in assay [6], 84.7%. Besides, the growth in assay [7] was 56.1%; in assay [8], 51.8%; in assay [9], 91.1%; in assay [10] it was 80%; in [11], 89.4%; in assay [12], 47.8%. Moreover, the growth in assay [13] was 82%; in [14], 72.9%; in assay [15], 70.3%; in [16], 82.7%; in assay [17] it was 77.3%; in assay [18], 97.7%. Further, the growth was 92.4% in assay [19] and 73.7% in assay [20].

In the case of `COc1ccc2c(c1)C(=O)/C(=C/c1ccc(OCC(=O)c3ccc(Cl)cc3)cc1)O2`, the growth in assay [1] was 97.1%; in [2], 80.7%; in assay [3], 102%; in assay [4] it was 121%; in [5], 106%; in [6] it was 50.6%. Further, the growth in [7] was -64.2% (active); in assay [8] it was 99.2%; in [9], 115%; in assay [10] it was 123%; in [11] it was 104%; in assay [12], -42.3% (active). Besides, the growth in assay [13] is 80%; in [14] it was 68.8%; in [15] it was 74.5%; in assay [16] it was 108%; in [17] it was 73.7%; in assay [18], 96%. For the same molecule, the growth in assay [19] is 75.1%; in [20], 83.9%.

For the molecule `O=C(Nc1cccc([N+](=O)[O-])c1)Nc1cccc([N+](=O)[O-])c1`, the growth in assay [1] is 28.3%; in [2], 53%; in assay [3], 68%; in [4], 88.2%; in assay [5], 35.2%; in assay [6] it was 2.97% (active). In addition, the growth was 10.1% in assay [7]; 60.5% in assay [8]; 71.7% in assay [9]; 59.1% in assay [10]; 42.2% in assay [11]; 15.3% in assay [12]. The growth in assay [13] is 66.9%; in assay [14] it was 88.1%; in assay [15] it was 99.4%; in assay [16] it was 82.6%; in assay [17] it was 34.6%; in [18] it was 74.9%. The growth is 68.1% in assay [19] and 44.6% in assay [20].
